# KCNH2 3.1 block: KCNH2 3.1 (human) potassium channel inhibition; AID 720553; activity change, % (tested at about 1.8 µM); 340,000 compounds, 0.95% hits; U2OS KCNH2 3.1, thallium flux FluxOr; hits give low values;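 active means maximum activity change below -70%; inconclusive means maximum activity change from -70% to -50%; inactive means maximum activity change above -50%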;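 further: thallium influx rate constant from kinetic fluorescence after stimulation buffer; on the % scale 0 is the no-effect control and ±100 the full control effect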
#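 Measured as rate of thallium-driven FluxOr signal in transduced U2OS cells carrying the 3.1 channel, read kinetically for 2 min upon stimulation; values are rate constants scaled to DMSO control wells.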
# KCNH2 WT inh: KCNH2 (human, wildtype) channel inhibition; U2OS, BacMam KCNH2, thallium flux FluxOr; hits give low values; activity change, % at 1.84 µM; 340,000 compounds, 0.37% hits;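 active means maximum activity change below -70%; inconclusive means maximum activity change between -70% and -50%; inactive means maximum activity change above -50%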; further: on the % scale 0 is the no-effect control and ±100 the full control effect
# Target sequence (Q12809 whole entry, looked up): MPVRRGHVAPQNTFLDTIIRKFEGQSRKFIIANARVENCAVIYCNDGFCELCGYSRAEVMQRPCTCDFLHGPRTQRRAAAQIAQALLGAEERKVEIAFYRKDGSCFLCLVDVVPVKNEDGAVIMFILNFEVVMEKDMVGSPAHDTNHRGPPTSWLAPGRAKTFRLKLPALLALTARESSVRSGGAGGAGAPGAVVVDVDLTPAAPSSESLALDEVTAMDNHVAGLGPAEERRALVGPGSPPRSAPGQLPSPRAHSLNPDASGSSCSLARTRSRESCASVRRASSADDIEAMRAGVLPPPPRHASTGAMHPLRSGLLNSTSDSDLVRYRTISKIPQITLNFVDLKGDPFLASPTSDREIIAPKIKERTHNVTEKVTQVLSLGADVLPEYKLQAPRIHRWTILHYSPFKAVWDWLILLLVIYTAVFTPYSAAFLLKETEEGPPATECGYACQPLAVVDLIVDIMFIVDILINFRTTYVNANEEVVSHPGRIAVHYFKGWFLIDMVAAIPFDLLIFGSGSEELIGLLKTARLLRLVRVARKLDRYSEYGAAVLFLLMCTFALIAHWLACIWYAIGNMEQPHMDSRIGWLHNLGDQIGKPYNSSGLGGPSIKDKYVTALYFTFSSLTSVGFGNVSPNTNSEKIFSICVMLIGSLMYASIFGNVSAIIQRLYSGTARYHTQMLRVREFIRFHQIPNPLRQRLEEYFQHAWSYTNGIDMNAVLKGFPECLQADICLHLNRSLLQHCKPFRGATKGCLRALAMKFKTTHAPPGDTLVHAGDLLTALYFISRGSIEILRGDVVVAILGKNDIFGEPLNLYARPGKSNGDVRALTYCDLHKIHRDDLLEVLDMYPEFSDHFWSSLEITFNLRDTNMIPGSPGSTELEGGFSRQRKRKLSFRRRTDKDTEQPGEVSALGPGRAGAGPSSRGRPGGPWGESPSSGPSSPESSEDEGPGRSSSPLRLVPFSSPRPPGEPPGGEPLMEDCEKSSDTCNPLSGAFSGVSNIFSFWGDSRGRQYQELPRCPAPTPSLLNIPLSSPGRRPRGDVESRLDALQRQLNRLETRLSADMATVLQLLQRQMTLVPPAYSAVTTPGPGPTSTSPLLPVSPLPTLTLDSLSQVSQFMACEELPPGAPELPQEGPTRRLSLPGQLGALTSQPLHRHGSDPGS
#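 U2OS cells transduced with wild-type KCNH2 virus are loaded with FluxOr dye for 45 min, and thallium flux is measured in kinetic reads before and after stimulation buffer. Rate constants are normalized to DMSO controls.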
# mIDH1 inhibitor: inhibitors of human mutant IDH1 R132H | Potency, µM (doses to about 76.6 µM), inactives show at the highest dose activity change, negative = inhibition, most hits filed as inhibitors | 390,000 compounds, 0.093% hits | IDH1-R132H enzyme, NADPH consumption, diaphorase/resazurin fluorescence | O75874; further: potency means the concentration at half of the fitted maximal effect; on the % scale 0 is the no-effect control and ±100 the full control effect; nearly all actives have a fitted effect of over 65% in size
#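 IDH1-R132H (0.5 ug/mL dispensed) in pH 7.5 Tris buffer was preincubated 30 min with compound, then given a substrate mix of 0.016 mM NADPH and 2 mM alpha-KG for 80 min at room temperature; remaining NADPH was read by diaphorase/resazurin fluorescence.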
# ASM inhibitor: blocks human secretory acid sphingomyelinase | Potency, µM (highest dose often 57.5 µM), for inactives: at the top dose activity change, negative = inhibition, most hits filed as inhibitors | 340,000 compounds, 0.006% hits | placental ASM, HMU-PC fluorogenic substrate, 60 min; further: potency means the concentration at half of the fitted maximal effect
#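 Fluorogenic HMU-PC substrate (9 uM final) is turned over by placental ASM in 60 min at 37 C after a 10 min compound preincubation. Reaction ended by alkaline stop (pH 10), with fluorescence read at 386/447 nm.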
# Apoferritin bind: binds horse apoferritin like a general anesthetic | AID 485281 | apoferritin/1-aminoanthracene competitive binding, fluorescence | Potency, µM (series often up to 77.5 µM), for the others: at the top dose activity change, negative = displacement, most hits filed as inhibitors | 350,000 compounds, 0.074% hits | P02791; further: potency means the concentration at half of the fitted maximal effect; on the % scale 0 is the no-effect control and ±100 the full control effect; nearly all actives have a fitted effect of over 20% in size
#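 Probe: 1-aminoanthracene (50% saturated, PBS). Protein: horse-spleen apoferritin, 10 uM. Incubation: 10 min, room temperature. Detection: 380 nm excitation, 535 nm emission. Analysis: normalized response, four-parameter Hill.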
# * hit, by the source's call; ? = inconclusive; nt = not tested or not shown; [ ] = dose if it differs, or a comment. Compounds with a hit are over-represented: about 1.2% of the library has one in this group of screens. Unless noted, the call rests on the fitted dose curve; in most records, active means well fitted inhibition curve with a large enough effect; inconclusive means small, poorly fitted or top-dose-only effect; inactive means no such curve, though single readings can be large or run the other way.
SMILES,KCNH2 3.1 block,KCNH2 WT inh,mIDH1 inhibitor,ASM inhibitor,Apoferritin bind
COc1cc(CNC2CCCCCC2)cc(OC)c1OC,-15.4,-10.3,4.9%,0.7%,-5.9%
COc1ccc(-c2nc(CNS(=O)(=O)c3ccc(OC)c(OC)c3)cs2)cc1,-114.0*,3.7,0.4%,3.6%,-1.9%
CCN(CC)c1ccc(NC(=O)c2cc(C)nc3c2c(C)nn3-c2ccc(C)cc2)c(C)c1,nt,nt,0.0%,nt,-1.7%
CCC(=O)CC(NC(=O)OC)c1ccc(F)cc1 (centres undefined),nt,nt,nt,nt,4.0%[15.3 µM]
CCCCCCCNC(=O)C1(CC2CC(c3cccc(Br)c3)=NO2)CCN(C(=O)Cc2ccc(F)cc2)CC1 (centres undefined),-25.7,-33.8,-7.2%,-5.9%,nt
COc1ccc(CNC(=O)C2CCCN(c3nnc(C)c4c(C)n(-c5ccc(C)cc5)nc34)C2)cc1 (centres undefined),nt,nt,-1.2%,nt,-17.9%
Cc1cc(NC(=O)CCC(=O)N(c2ccccc2)C(C(=O)NC2CCCC2)c2cccs2)no1 (centres undefined),-185.7*,4.3,-2.7%,-0.6%,-22.5%
CCn1c(C(=O)Nc2c(C)cccc2C)cc2sc(Cl)cc21,nt,nt,3.5%,nt,-6.4%
Cc1cc(C)cc(NC(=O)NNC(=O)c2cc3occc3[nH]2)c1,-8.5,-46.5,-3.2%,1.4%,-9.9%
C/C=C/c1ccc(OCC(O)CN(C)Cc2ccc(SC)cc2)c(OC)c1 (centres undefined),-112.3*,?,9.6%,-7.4%,-7.4%
O=[N+]([O-])c1ccc(CN2CCN(c3ccc4ccccc4n3)CC2)cc1,-99.3*,?,0.0%,-0.2%,-15.0%
O=C1Nc2c(c(=O)[nH]c(=O)n2-c2ccc(Cl)cc2)C1(NS(=O)(=O)c1ccccc1)C(F)(F)F (centres undefined),nt,nt,3.1%,nt,-1.4%
COC(c1ccccc1Br)C(C)/C=C/CCO (centres undefined),nt,nt,nt,nt,-3.0%[15.3 µM]
O=Cc1cccn1Cc1ccc(Cl)cc1Cl,?,0.9,7.0%,-6.4%,14.1µM*
c1coc(CNc2nc(N3CCCCC3)nc3ccccc23)c1,-18.0,13.8,1.3%,184.5%,4.7%
O=C(O)CCC/C=C\C[C@H]1C(=O)C[C@@H](O)[C@@H]1/C=C/[C@@H](O)CCc1ccccc1,nt,nt,nt,nt,3.6%
O=S(=O)(Nc1nc2ccccc2nc1Nc1ccc2c(c1)OCO2)c1ccccc1,-96.0*,6.4,3.3%,13.3%,4.2%
Fc1ccc(-n2cc(CNCCc3ccccn3)c(-c3ccccc3Cl)n2)cc1,-114.9*,-47.4,6.7%,-0.6%,?
Cc1ccccc1CNC(=O)c1cc2cc(S(=O)(=O)N3CCCCC3)ccc2n1C,nt,nt,5.1%,nt,-3.9%
CCn1c(N2CCN(C(=O)/C=C/c3ccccc3)CC2)nc2ccccc21,-90.3*,?,-6.4%,-2.5%,-20.9%
CC(C)N(C)C(=O)c1ccc(OC2CCN(CCc3ccccc3)CC2)cc1,-86.8*,14.0,0.2%,7.9%,-13.6%
C=CCOc1ccccc1CN1CCC(Oc2cc(C(=O)NC3CC3)ccc2OC)CC1,-76.9*,-99.4*,-0.8%,1.0%,-9.7%
CC(C)(C)NC(=O)Cn1c(SCC(N)=O)nc2ccccc21,-89.5*,-6.5,6.6%,-0.8%,-4.0%
Cc1c(-c2ccccc2)nc2ccccc2c1C(=O)Oc1ccc([N+](=O)[O-])cc1,-76.6*,-86.7*,1.1%,-9.9%,-10.3%
O=C(CN1CCN(C(=O)N2CCOCC2)CC1)Nc1ccc(Br)cc1,-70.5*,-118.2*,0.2%,0.8%,-23.4%
SMILES,KCNH2 3.1 block,KCNH2 WT inh,mIDH1 inhibitor,ASM inhibitor,Apoferritin bind
CC(C)=CCN1CCN(Cc2cccn2-c2nccs2)CC1CCO (centres undefined),2.7,37.0,6.6%,4.6%,-3.6%
Cc1c(CN2CCC(C(=O)Nc3cccc(-c4cccc(Cl)c4)c3)CC2)cnn1C,-84.7*,-99.9*,-7.3%,-7.8%,0.9%
Cc1c2cnn(CC(=O)NCc3ccc(F)cc3)c(=O)c2c(C)n1Cc1cccc(Cl)c1,nt,nt,4.4%,nt,40.8%
CCOc1cc(Cn2c(-c3ccc(O)c(OCC)c3)nc3ccccc32)ccc1O,nt,nt,-20.0%,nt,39.5%
CC(=O)Nc1ccc(OCC(O)Cn2ccnc2)cc1 (centres undefined),9.1,7.1,3.2%,0.7%,-8.9%
CS(=O)(=O)N1CCC(n2c(C(F)(F)F)nc3cccnc32)CC1,nt,nt,-14.8%,nt,-10.7%
COc1ccc(N2CCN(CCC(O)c3ccc4ccccc4c3)CC2)cc1 (centres undefined),-102.7*,?,1.3%,-2.9%,-1.0%
Cc1cccc(Cn2c(SCCN3CCCCC3)nc3c2c(=O)[nH]c(=O)n3C)c1,-81.0*,-34.0,9.9%,-4.4%,-6.2%
Cc1ccc(Sc2ccc(CN3CCCC3)cc2[N+](=O)[O-])cc1,-92.5*,17.2,-2.8%,-8.6%,-23.3%
O=C(NCCN1CCN(C(=O)c2ccc([N+](=O)[O-])cc2)CC1)C(=O)NCc1ccccc1,-79.7*,44.2,-6.4%,-2.1%,-7.5%
O=C(O)CCC(=O)N1CCc2cc(S(=O)(=O)N3CCN(c4ccc(F)cc4)CC3)ccc21,-101.0*,-2.9,13.5%,5.5%,-8.6%
COc1cc(-c2cn[nH]c2N)cc(OC)c1OC,-78.7*,-7.3,4.9%,2.0%,-9.9%
Cc1ccc2c(c1)C(c1ccncc1)=NNC(c1ccc(F)cc1)=N2,-5.5,6.1,9.0%,0.4%,-9.3%
CCOC(=O)c1cccc(NC(=O)c2ccc3snnc3c2)c1,nt,nt,11.1%,nt,-14.5%
CSc1ccc(CN2CCCC(CNC(=O)c3ccc(F)cc3)C2)cc1 (centres undefined),-78.2*,0.4,-2.8%,0.4%,-9.3%
CCOP(=O)(OCC)C(NC(=O)c1ccc(OC)cc1)c1ccccc1 (centres undefined),-95.8*,2.2,2.9%,2.3%,0.1%
CCCCCCCC[n+]1cccc(C(=O)N(CC)CC)c1,4.1,nt,12.7%,-0.2%,1.3%
O=c1[nH]ncc(N2CCCCCC2)c1Cl,-100.0*,-8.8,2.8%,0.2%,-12.9%
c1ccc(CNc2nc(N3CCN(Cc4ccccc4)CC3)nc3ccccc23)cc1,-104.4*,-42.5,-2.2%,16.3%,-1.4%
COc1ccc(CC2(CO)CCN(Cc3cnn(-c4ccccc4OC)c3)CC2)cc1,-24.0,24.8,-3.2%,5.6%,-13.4%
Cn1nnnc1SCCNCc1ccc(Cl)cc1,-95.0*,0.5,1.4%,4.5%,1.7%
CCC1=C2CC[C@H]3C(=O)N(CC(=O)OC)C(=O)[C@H]3[C@H]2[C@@]2(C)C(=O)N(Cc3ccccc3)C(=O)N2C1=O,nt,nt,nt,nt,4.4%
COc1ccccc1Cn1cccc1C=O,3.5,0.3,2.1%,3.2%,?
O=C(COc1ccccc1Cl)NNC(=O)Cn1[nH]c(=O)c2ccccc2c1=O,6.6,0.1,-3.7%,2.2%,nt
Cn1cc(CN2CCC(C(=O)Nc3cccc(-c4cccc(F)c4)c3)CC2)cn1,-35.9,21.4,-13.1%,-1.7%,-13.4%

# Assay outcomes (PubChem)
